An excerpt weighted towards active compounds, which were near 0.55% of everything screened.
Glioma ERSR ind – qHTS for Inducers of the Endoplasmic Reticulum Stress Response (ERSR) in Human Glioma: qHTS | U87-MG GRP78 promoter luciferase reporter, 16 h | Potency, µM, for the others: top-dose activation, hits mostly activators | 0.02% of 420,000 active | AID 602332, 2012; further: potency means the concentration at half of the fitted maximal effect; series mostly up to about 76 µM; % of control where 0% means no effect; nearly all actives have a fitted effect of over 35% in size
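Stably transfected U87-MG human glioma cells carrying a GRP78-based luminescent sensor were seeded at 1000 cells/well, pin-dosed with compounds and incubated 16 h. Luciferase reagent was then added, and end-point luminescence was read after 10 min at room temperature.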
RGS4 inhibitor – Inhibitors of Regulator of G Protein Signaling (RGS) 4: qHTS. Transcreener GDP fluorescence polarization, RGS4-accelerated GTP hydrolysis. Potency, µM (series often up to 114 µM), inactives show at the highest dose activity change, negative = inhibition, most hits filed as inhibitors. 0.039% of 390,000 active; further: potency means the concentration at half of the fitted maximal effect; on the % scale 0 is the no-effect control and ±100 the full control effect; nearly all actives have a fitted effect of over 75% in size
Target sequence (P49798 whole entry, looked up): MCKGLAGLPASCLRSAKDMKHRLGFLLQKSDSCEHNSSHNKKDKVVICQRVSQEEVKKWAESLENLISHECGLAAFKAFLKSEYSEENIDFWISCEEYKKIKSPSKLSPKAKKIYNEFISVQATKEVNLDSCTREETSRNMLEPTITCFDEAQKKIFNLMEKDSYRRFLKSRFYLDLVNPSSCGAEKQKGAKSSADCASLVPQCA
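MLSMR compounds (23 nl, pin-transferred) preincubated 10 min at room temperature with a 500nM (2x) first reagent, then RGS4 at 900nM (2x) plus Transcreener GDP mix added; fluorescence polarization (620/688 nm) read before and after 90 min at 30 °C.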
TSHR antagonist – Antagonists of the Thyroid Stimulating Hormone Receptor: HTS campaign. Thyrotropin receptor (Homo sapiens), P16473. TSHR-expressing cells, TSH-stimulated cAMP HTRF, 2 h; hits give low values. 0.2% of 330,000 active. activity change, negative = inhibition, % at 11.5 µM;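 active means activity change below a set negative limit, meaning inhibition stronger than a set level, cut at about -70% in these data; inconclusive means activity change between two set negative limits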; further: on the % scale 0 is the no-effect control and ±100 the full control effect
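Competitive HTRF cAMP read-out (cryptate anti-cAMP antibody, cAMP-d2; 30 min, room temperature) in freshly harvested TSHR cells. Compounds added before TSH at EC80 (4nM final), followed by 2 hours' incubation at 37 deg C.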
Akt phos inh – HTS Assay for Inhibitors of Akt Phophorylation: Primary Screen; Neuro2A IGF-stimulated pAkt S473 HTRF, 20 min; hits give low values; activity change, % for hits at 50 µM; 0.32% of 360,000 active; AID 651550, 2012; in the data active means activity change below about -80%; inconclusive means mostly about -51% to -80%; further: on the % scale 0 is the no-effect control and ±100 the full control effect
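Single-point screen (50 µM final compound) in Neuro2A cells stimulated 20 min with 6 nM IGF at 37 deg C. After lysis, Ser473-phosphorylated Akt read by HTRF (ex 330 nm, em 615/665 nm) as the 665/615 ratio.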
TCR activator – Activators of T cell receptors: qHTS campaign. Potency, µM (titrated, usually from 9.22 µM), inactives show at the highest dose activation of IL-2 secretion, usual class: activators. 330,000 tested, under 10 active. primary human leukocytes, anti-CD3, IL-2 HTRF, 48 h; further: % of control where 0% means no effect
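TCR engagement came from a-CD3 beads alone, with compounds added to primary human leukocytes for 48 hr. Secreted IL-2 bridged europium cryptate- and d2-labelled anti-IL-2 antibodies, giving FRET emission at 665nm after 320nm excitation.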
LDHA inh – qHTS assay for inhibitors of human lactate dehydrogenase; 0.15% of 480,000 active; AID 1347041, 2019; activity change, % (values are at about 110 or 230 µM); L-lactate dehydrogenase A chain (Homo sapiens), P00338; purified LDHA, NADH/diaphorase-resazurin fluorescence; hits give low values; in the data active means activity change below about -30%; inconclusive means mostly about -25% to -30%;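 further: plate controls were DMSO wells for no effect and wells without enzyme for full effect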
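Remaining NADH was detected by diaphorase (0.133 mg/mL) converting 37 µM resazurin to fluorescent resorufin, read at 0 and 20 minutes. The preceding 5-minute room-temperature reaction used 2 nM LDHA, 0.2 mM sodium pyruvate and 0.06 mM NADH at pH 7.4.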
The depositor's hits bear a star; i = inactive; ? = inconclusive; / = no result shown; ! = a repeat was not active; [ ] = remark or other dose. Unless noted, the call rests on the fitted dose curve; in most records, active means well fitted curve in the direction sought with a large enough effect; inconclusive means small, poorly fitted or top-dose-only effect, or another doubt; inactive means no such curve, though single readings can be large; an effect the other way counts as inactive or inconclusive.

SMILES	Glioma ERSR ind	RGS4 inhibitor	TSHR antagonist	Akt phos inh	TCR activator	LDHA inh
Nc1nccc2c1ncn2C1OC(CO)C(O)C1O (stereo not given)	-4%	/	/	i	/	-8
N#Cc1c(F)cccc1N1CCN(Cc2ccc3c(c2)OCO3)CC1	-1%	13%	-90*	i	2%	-3
O=C(Nc1nnc(CC(c2ccccc2)c2ccccc2)s1)c1ccco1	-8%	9%	-3	-112%*	2%	-4
CC(C)COc1ccc(C(=O)Nc2nonc2-c2ccc(OC(C)C)cc2)cc1	/	/	/	/	/	-30*
Cc1cccc2c(C(=O)O)cc(-c3ccccc3)nc12	/	/	/	/	/	3
OCCN1CCN(C(=S)Nc2cccc(C(F)(F)F)c2)CC1	-4%	-6%	-4	i	11%	-33*!
Cc1cc(N)c2ccccc2n1	-3%	11%	-3	i	-6%	-4
C/C(C/C(C)=C1/SC(=S)NC1=O)=C1\SC(=S)NC1=O	-4%	?	-1	i	-2%	-34*
CN(C)c1ccc(Nc2cccc3nccnc23)cc1	/	/	/	/	/	12
O=C(CCc1ccccc1)N1CCN(C(=O)CCc2ccccc2)CC1	0%	-3%	/	i	-3%	-14
COc1ccc2nc(NC(=O)c3ccoc3C)sc2c1	-5%	6%	13	-110%*	/	-10
Cc1cc(/C=C(/CCCC(=O)O)c2nc3ccccc3s2)cc(C)c1O	/	/	/	/	/	0
CCc1cc2c(=O)c(Oc3ccccc3F)c(C)oc2c(CN(C)C)c1O	-3%	-19%	-1	-104%*	-8%	1
CCOc1ccccc1C1CC(c2cccc(NS(C)(=O)=O)c2)=NN1C(=O)c1ccco1 (stereo not given)	/	/	/	/	/	6
Cc1nc(-c2cccnc2)sc1CCNS(=O)(=O)c1ccc(Cl)s1	/	/	/	/	/	-4
N#CC(C(=O)NCc1ccccc1)c1nc2ccccc2nc1N1CCCC1 (stereo not given)	-3%	-18%	12	-84%*	4%	1
C1=C(c2ccccc2)Nc2nnnn2C1c1cccs1 (stereo not given)	2%	-1%	0	-111%*	-3%	-4
COc1ccccc1-c1nc(S(=O)(=O)c2ccc3c(c2)OCCO3)c(NC(C)C)o1	/	/	/	/	/	2
O=C(O)/C=C/c1ccc(-c2ccc(Br)cc2Cl)o1	/	/	/	/	/	13
COc1cc(O)oc1C=Nc1ccc(Cl)cc1Cl	-2%	-4%	-1	i	2%	8
CC(=O)c1c(C)nc(C)nc1NC(=O)C(C)C	-3%	26%	16	-124%*	3%	-4
CC(C)COc1cccc(-c2cc(C(=O)Nc3ccon3)c3ccccc3n2)c1	0%	-26%	-119*	i	0%	0
CCn1c(SCC(=O)NCCOC)nc2sc3c(c2c1=O)CCCC3	-1%	-21%	-8	-80%*	0%	-1
Cc1onc(-c2ccccc2Cl)c1C(=O)NCc1ccccn1	-3%	-2%	1	i	/	-5
Cc1ccccc1NC(=O)N1C2CCCC1CC(NC(=O)C1CC1)C2 (stereo not given)	-4%	-7%	1	i	-12%	-6
SMILES	Glioma ERSR ind	RGS4 inhibitor	TSHR antagonist	Akt phos inh	TCR activator	LDHA inh
Cc1nnc(CN2CCC(c3nc4ccccc4s3)CC2)o1	/	/	/	/	/	8
COc1ccc(-c2nc(CSCC(=O)N3CCN(c4ccccc4)CC3)c(C)o2)cc1	-5%	1%	/	/	/	-4
Cc1cc(C)nc(SCCCn2c(=O)[nH]c3ccccc32)n1	-1%	12%	0	-125%*	2%	-13
CC1CCc2noc(NC(=O)c3cc(=O)c4cc(Br)ccc4o3)c2C1 (stereo not given)	/	/	/	/	/	-39*
CN1OC[C@@H]2CN(S(=O)(=O)c3cccc4ccccc34)[C@H](c3ccc(-c4ccccc4)cc3)C[C@@H]21	-4%	/	/	i	/	-30*
CCOC(=O)C1CCN(S(=O)(=O)c2c(Cl)ccc3nonc23)CC1	/	/	-90*	/	/	/
COc1ccc(/C=C/c2nc(C#N)c(N3CCN(C(C)=O)CC3)o2)cc1	/	/	/	/	/	-5
CCCCC1NC(C(=O)O)CS1 (stereo not given)	2%	5%	8	i	-1%[46.1 µM]	-5
COc1cc(S(=O)(=O)N2CCN(C)CC2)ccc1Cl	-3%	9%	3	i	2%[46.1 µM]	-7
COc1nc(-c2ccc(C)cc2)ccc1-c1noc(-c2cccnc2)n1	-4%	-21%	-9	-105%*	2%	0
COc1ccccc1CNS(=O)(=O)c1cc(-c2cc(C)no2)ccc1C(C)C	-6%	-1%[11.4 µM]	-80*	i	3%	-2
Cc1noc(C)c1CSc1nnc(C)c(=O)[nH]1	-5%	-47%	-8	-108%*	9%[46.1 µM]	-6
O=C(Nc1cccnc1-n1cccn1)c1cccc(NC(=O)c2cccs2)c1	/	/	/	/	/	-4
CCCCC[C@H](O)/C=C/[C@H]1[C@H](O)CC(O)[C@@H]1C/C=C\CCCC(=O)O (stereo not given in full)	-3%	27µM*	/	/	/	/
Cc1cccc(-n2ncc(C#N)c2N)c1	-3%	-10%	-1	i	-2%	-3
CCOC(=O)C1=C(C)NC(=O)NC1c1cc(Br)c(O)c(OC)c1 (stereo not given)	-3%	-29%	-2	-120%*	5%	1
O=C1c2ccccc2NC(c2cc3ccccc3[nH]c2=O)N1C1CC1 (stereo not given)	/	/	/	/	/	1
CCCn1c(=O)[nH]c(=O)c2c1nc(-c1ccc(OC)c(C)c1)n2CCOC	/	/	/	/	/	3
COc1cc(C2CC(=O)Nc3nc(N4CCCCC4)sc32)ccc1OCC(N)=O (stereo not given)	/	/	/	/	/	97
COc1ccccc1N1CC(C)(C)C(=O)N(C(=O)c2ccc(C)cc2)C1=S	25µM*	-13%	3	i	-6%	-4
Cc1ccc(S(=O)(=O)N/N=C/c2cc(Br)c(C)o2)cc1	10%	-5%	33	-95%*	1%	3
CCOC(=O)c1sc2ncnc(NCc3ccco3)c2c1C	-2%	-28%	-2	-112%*	-5%	-1
COc1ccc(C(=O)COC(=O)CCC(=O)c2ccc3c(c2)OCCO3)cc1	/	/	/	/	/	12

From PubChem
